NPR1 antag: antagonists of human natriuretic peptide receptor Npr1; AID 1347048; Potency, µM (titrated, usually from 46.3 µM), inactives show at the top dose activity change, negative = inhibition, actives largely listed as inhibitors; P16066; 76,000 tested, 1.6% active; HEK293 hNpr1 GloSensor cGMP, ANP-stimulated luminescence; calls by dose curve; note: % is set by controls: 0 for no effect and ±100 for the full control effect; nearly all actives have a fitted effect of over 60% in size
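HEK293 cells stably expressing human Npr1 and cGMP GloSensor pGS-40F, loaded 2 h with 2% GloSensor reagent, given compound 30 min at room temperature. Luminescence read before and 20 min after 0.1 nM hNppA.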
HEK293 tox: HEK 293 cell cytotoxicity; HEK 293 viability, ATP luminescence (CellTiter-Glo), 48-72 h; Potency, µM (highest dose often 115 µM), inactives show top-dose activity change, negative = cytotoxicity, usual class: inhibitors; 94,000 tested, 6.6% active; AID 1345083; note: % is set by controls: 0 for no effect and ±100 for the full control effect; nearly all actives have a fitted effect of over 60% in size
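Read-out: CellTiter-Glo ATP luminescence. Cells: HEK 293, 250 cells/well. Exposure: 48 or 72 hr, 37 degree Celsius.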
Luciferase inh: inhibitors of firefly (Photinus pyralis) luciferase; P08659; purified P. pyralis luciferase, luminescence, biochemical; Potency, µM (highest dose often 115 µM), most hits filed as inhibitors; 76,000 tested, 2.5% active; note: % is set by controls: 0 for no effect and ±100 for the full control effect; nearly all actives have a fitted effect of over 65% in size
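Cell-free enzyme assay, 10nM P. pyralis luciferase, luciferin and ATP each at 10uM. Inhibition profiled over a 6-point titration, read as luminescence.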
GPT2 inhibitor: blocks human glutamate pyruvate transaminase 2. AID 1671188. Potency, µM (series often up to 57.7 µM), for the others: at the top dose activity change, negative = inhibition, most hits filed as inhibitors. 100,000 tested, 0.25% active. Q8TD30. Recombinant GPT2, coupled pyruvate oxidase/HRP Amplex Red fluorescence; note: % is set by controls: 0 for no effect and ±100 for the full control effect; nearly all actives have a fitted effect of over 60% in size
Target sequence (Q8TD30 whole entry, looked up): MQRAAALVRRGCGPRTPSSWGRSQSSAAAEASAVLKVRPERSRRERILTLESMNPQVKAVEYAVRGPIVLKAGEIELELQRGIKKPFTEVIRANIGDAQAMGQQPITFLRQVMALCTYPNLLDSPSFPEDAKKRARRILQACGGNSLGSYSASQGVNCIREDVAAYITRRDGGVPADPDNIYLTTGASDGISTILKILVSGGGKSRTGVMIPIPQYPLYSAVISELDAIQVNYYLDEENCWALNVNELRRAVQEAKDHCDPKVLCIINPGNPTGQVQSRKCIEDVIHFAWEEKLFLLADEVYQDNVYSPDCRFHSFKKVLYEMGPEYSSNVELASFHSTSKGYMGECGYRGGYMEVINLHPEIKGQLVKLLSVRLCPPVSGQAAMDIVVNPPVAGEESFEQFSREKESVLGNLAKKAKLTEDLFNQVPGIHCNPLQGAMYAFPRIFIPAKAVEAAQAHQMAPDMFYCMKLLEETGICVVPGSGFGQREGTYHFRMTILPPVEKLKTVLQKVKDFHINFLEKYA
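Fluorescence of coupled pyruvate oxidase/HRP/Amplex Red system (50uM Amplex, 30 min, dark) reports pyruvate formed by GPT2. Enzyme reaction: 10ng/uL GPT2, 2mM L-alanine, 250uM a-KG, 30 min room temperature, pH 7.5; 50uM AOA control.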
3T3 cytotox: NIH 3T3 cell cytotoxicity; NIH 3T3 viability, CellTiter-Glo ATP luminescence, 48-72 h; Potency, µM (top dose mostly 96.7 µM), without a hit: top-dose activity change, negative = cytotoxicity, actives largely listed as inhibitors; 94,000 tested, 4.3% active; AID 1345082; note: % is set by controls: 0 for no effect and ±100 for the full control effect; nearly all actives have a fitted effect of over 55% in size
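NIH 3T3 cells at 400 cells/well received 23 nL of compound by pintool and were incubated 48 or 72 h at 37 °C. Viability was read as ATP-coupled CellTiter-Glo luminescence.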
NPR1 antag cnf: confirmation of human Npr1 natriuretic peptide receptor antagonists. shares compounds with NPR1 antag. HEK293 hNpr1 cGMP GloSensor luminescence, ANP-stimulated. Potency, µM (titrated, usually from 57.6 µM), inactives show at the highest dose activity change, negative = inhibition, actives largely listed as inhibitors. 1,400 tested, 76% active; calls by dose curve; note: nearly all actives have a fitted effect of over 70% in size
Npr2 selectivity: selectivity test of Npr1 antagonists against human Npr2. shares compounds with NPR1 antag. HEK293 hNpr2 GloSensor cGMP luminescence, CNP-stimulated. Potency, µM (titrated, usually from 57.6 µM), inactives show at the top dose activity change, negative = inhibition, most hits filed as inhibitors. 1,400 tested, 67% active. AID 1347046; calls by dose curve; note: nearly all actives have a fitted effect of over 70% in size
FLuc counter: counter-screen for Npr1 antagonists: firefly luciferase inhibitors; shares compounds with NPR1 antag; 1,400 tested, 0.7% active; purified FLuc enzyme, luminescence, Km substrate; Potency, µM (doses to about 57.6 µM), for the others: at the highest dose activity change, negative = inhibition, hits mostly inhibitors; note: 0% is about no effect
GloSensor ctrl: control cell line activity, Npr1 antagonist counter-screen. Potency, µM (doses to about 57.6 µM), for inactives: top-dose activity change, negative = inhibition, hits mostly inhibitors. shares compounds with NPR1 antag. AID 1347051. 1,400 tested, 69% active. HEK293 GloSensor cGMP, SNP-stimulated, luminescence; calls by dose curve; note: % is set by controls: 0 for no effect and ±100 for the full control effect; nearly all actives have a fitted effect of over 70% in size
* marks the source's active call; other numbers are inactive results; i = inactive; ? = inconclusive; · = not tested or not shown; [ ] = dose if it differs, or a comment. Most compounds without a hit are left out; they make up all but 10% or so of the library. Unless noted, calls come from the whole dose curve; as a rule, active = well fitted curve in the direction sought with a large enough effect; inconclusive = small, poorly fitted or top-dose-only effect, or another doubt; inactive = no such curve, though single readings can be large; an effect the other way counts as inactive or inconclusive. Potency is the fitted concentration of half-maximal effect.

SMILES	NPR1 antag	HEK293 tox	Luciferase inh	GPT2 inhibitor	3T3 cytotox	NPR1 antag cnf	Npr2 selectivity	FLuc counter	GloSensor ctrl
Cc1nc(-c2c3n(c(=O)n(Cc4ccc(Cl)cc4)c2=O)CCCCC3)no1	9.4%	-6.0%	i	i	-6.1%	·	·	·	·
O=C(c1cc(CN2CCOCC2)on1)N1CCC(c2nc(C3CCOCC3)no2)C1 (stereo not given)	-13.8%	5.9%	i	-3.8%	-2.4%	-1.9%	4.5%	5.0%	11.4%
O=C(CCC1CCCC1)NCCc1noc(-c2ccccc2)n1	?	79.4µM*	i	-15.8%	?	?	-25.4%	0.9%	-10.0%
COc1ccc(C(=O)N2CCC3(CC2)N=C(c2ccc(Br)cc2)NO3)cc1	10µM*	?	i	i	-23.3%	12.2µM*	13.7µM*	0.9%	9.68µM*
COc1ccc(C(=O)N[C@@H]2CCC[C@@H]2C(=O)N2CCN(c3ccc(Cl)cc3)CC2)cn1	-7.7%	-21.9%	i	0.9%	-12.3%	·	·	·	·
Cc1cccc(C(=O)N2CCC(Cc3nc(-c4cnccn4)no3)CC2)c1	-8.7%	-15.7%	i	i	-39.7%	·	·	·	·
O=C(c1ccco1)N1CC(Oc2ccccc2-c2nc(C3CC3)no2)C1	·	?	·	i	?	·	·	·	·
CCCN1C(=O)Cc2cc(C(=O)NC(C)c3ccc(OCC)cc3)ccc21 (stereo not given)	?	?	i	?	?	?	?	2.0%	?
CCN(Cc1ccccc1)C(=O)CCC1CCN(S(=O)(=O)c2ccccc2)CC1	-20.7%	?	i	0.8%	28.2µM*	?	-20.2%	-1.7%	-12.6%
Cc1oc(C(O)c2ccccc2F)nc1C(=O)Nc1ccccc1C(N)=O (stereo not given)	25.1µM*	?	i	-7.9%[88.5 µM]	?	31.4µM*	35.3µM*	3.2%[86.2 µM]	35.3µM*
CCN1c2cc(C(=O)Nc3ccc(Cl)cc3C)ccc2C(=O)N2CCCCCC21 (stereo not given)	6.2%	?	i	4.6%	?	·	·	·	·
Cc1cc(-c2nc(-c3c(C)noc3C)cc3c2cc(C)n3CCN(C)C)ccn1	-5.2%[70.6 µM]	?	i	-25.6%[88.5 µM]	?	·	·	·	·
O=C(Nc1ccc([C@@H](O)[C@H]2COCC(=O)N2CC2CC2)cc1)c1ccc(F)cc1	4.2%[70.6 µM]	-5.8%[172 µM]	?	-4.3%[88.5 µM]	2.1%[138 µM]	·	·	·	·
COc1ccc(Nc2cnc3ccc(-c4ccc(F)cc4)nn23)cc1	-2.2%[70.6 µM]	?	i	?	?	·	·	·	·
COc1cccc(CC2(CO)CCCN(c3nnnn3-c3ccccc3)C2)c1 (stereo not given)	-7.2%	?	i	-5.2%	?	·	·	·	·
CS(=O)(=O)N1CCN(C(=O)CC[C@H]2NC(=O)c3ccccc3NC2=O)CC1	6.5%	5.8%	i	i	-3.8%	·	·	·	·
CC1=NS(=O)(=O)N(C)C=C1C(=O)OCc1nc(-c2ccsc2)no1	?	-11.0%	i	i	-13.4%	·	·	·	·
Cn1nc(N2CCC(NC(=O)c3ccncn3)CC2)ccc1=O	-1.1%	3.2%	i	i	4.3%	·	·	·	·
CCOC(=O)C1CCN(C(=O)C2CCCN(c3ccnc4ccnn34)C2)CC1 (stereo not given)	·	-12.3%	·	-5.7%	-22.7%	·	·	·	·
COc1ccc(-c2nc(C)nc3c2CCN(Cc2cncs2)CC3)cc1	0.0%	2.1%	i	i	-12.6%	·	·	·	·
COCCNC(=O)C1(C)CCc2cnc(Nc3cccc(OC)c3)nc21 (stereo not given)	1.4%[70.6 µM]	?	i	0.7%[88.5 µM]	?	·	·	·	·
COc1ccc(N2CCN(C(=O)Nc3nc(C)ns3)CC2(C)C)cc1	7.94µM*	10µM*	i	i	?	12.2µM*	15.3µM*	2.8%	8.62µM*
COc1ncc(-c2cc3c(nc2OC)nc(CC2CC2)n3C)cn1	5.0%[70.6 µM]	-11.2%[172 µM]	i	-3.1%[88.5 µM]	?	·	·	·	·
O=C(c1cc(F)ccc1Cl)N1CCC(Cc2nc(-c3ccccc3)no2)CC1	11.2µM*	50.1µM*	i	i	?	13.7µM*	15.3µM*	-12.5%	12.2µM*
COc1ccccc1N1CCN(CCC(=O)N(C)Cc2ccccc2)CC1=O	5.4%	i	i	i	3.0%	·	·	·	·
SMILES	NPR1 antag	HEK293 tox	Luciferase inh	GPT2 inhibitor	3T3 cytotox	NPR1 antag cnf	Npr2 selectivity	FLuc counter	GloSensor ctrl
O=S(=O)(c1ccc(Cl)cc1)N1CCOC[C@H](Oc2ccc(C(F)(F)F)cc2)C1	-23.7%	?	i	0.8%	?	?	?	3.8%	?
COc1cncc(N2CC3(COCC(=O)N(Cc4cccc(OC(F)(F)F)c4)C3)C2)c1	-2.2%[70.6 µM]	?	i	?	?	·	·	·	·
CC(C)CCN1C[C@@H]2C[C@H]1C(=O)N(C)c1ccccc1O2	3.0%[70.6 µM]	-26.4%[230 µM]	i	-7.5%[88.5 µM]	?	·	·	·	·
CCc1cc(=O)n(CC(=O)N2CCN(c3ccccc3OC)CC2)c(-c2ccccc2)n1	-18.6%	39.8µM*	i	i	?	?	-24.4%	1.7%	-2.6%
CC(C)C(=O)N1CCC(N2C[C@H](O)C[C@H]2C(=O)NC2CCCCC2)CC1	1.8%	i	i	i	i	·	·	·	·
CCn1nc(C)cc1C(=O)NCc1cccnc1N1CCOCC1	10.2%	-4.0%	i	-4.9%	-6.6%	·	·	·	·
Cc1cccc2c1nc1n2[C@@H](CNCc2ccc(S(C)(=O)=O)cc2)COC1	25.1µM*	?	i	i	?	31.4µM*	35.3µM*	0.0%[86.2 µM]	22.2µM*
CN1CCN(c2cc(=O)c3ccnc(-c4cccc(CO)c4)c3o2)CC1	-3.5%[70.6 µM]	-6.5%[172 µM]	i	4.8%[88.5 µM]	?	·	·	·	·
Cc1ccc(C2(C(=O)NC(C)c3cnc(-c4ccncc4)nc3C)CC2)cc1 (stereo not given)	?	?	i	-23.1%	?	?	?	3.5%	-5.7%

From PubChem
